# Data published in PubChem BioAssay (NCATS).
# Records with an inconclusive call do not appear. The source made the active and inactive calls. Unless noted, calls follow the shape of the dose curve; as a rule, active = well fitted curve in the direction sought with a large enough effect; inconclusive = small, poorly fitted or top-dose-only effect, or another doubt; inactive = no such curve, though single readings can be large; an effect the other way counts as inactive or inconclusive.
# Assays:
# [1] = Primary qHTS for inhibitors of nuclear receptor binding SET domain protein 2 (NSD2) in an isogenic RCH-ACV NSD2 p.E1099K mutant (9B) (AID 1645876); also: nearly all actives have a fitted effect of over 70% in size; also: potency is read from the fitted curve at half-maximal effect
# [2] = Primary qHTS for inhibitors of nuclear receptor binding SET domain protein 2 (NSD2) in an RCH-ACV wild type WT cells (2C) (AID 1645877); also: nearly all actives have a fitted effect of over 70% in size; also: potency is read from the fitted curve at half-maximal effect
# [3] = target: Glutathione peroxidase 1 (Homo sapiens) (UniProt P07203); experiment: Primary qHTS Assay for Inhibitors of Recombinant Selenoprotein Glutathione Peroxidase 1 (GPX1) (AID 1845191); also: nearly all actives have a fitted effect of over 65% in size
# Sequence of Glutathione peroxidase 1 (Homo sapiens) (P07203 whole entry, looked up): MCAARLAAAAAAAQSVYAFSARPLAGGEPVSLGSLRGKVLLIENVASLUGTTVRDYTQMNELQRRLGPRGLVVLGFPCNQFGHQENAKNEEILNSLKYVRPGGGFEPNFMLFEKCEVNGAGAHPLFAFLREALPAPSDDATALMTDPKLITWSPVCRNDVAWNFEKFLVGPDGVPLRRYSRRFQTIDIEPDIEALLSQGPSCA
# In short: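 10 nM GPX1 + cpd, 30 min RT; start w/ 1 mM GSH, 0.5 mM cumene hydroperoxide, 0.5 mM NADPH, 100 nM GR, 0.01% BSA; buffer 50 mM Tris-HCl pH 7.5, 2 mM EDTA, 150 mM NaCl; Fl 340/450, 0 & 15 min.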
# [4] = target: Phospholipid hydroperoxide glutathione peroxidase GPX4 (Homo sapiens) (UniProt P36969); experiment: Primary qHTS Assay for Inhibitors of Recombinant Selenoprotein Glutathione Peroxidase 4 (GPX4) (AID 1845192); also: nearly all actives have a fitted effect of over 65% in size; as to activity change, negative = inhibition: % is scaled to controls: 0 for no effect and ±100 for the full control effect
# Sequence of Phospholipid hydroperoxide glutathione peroxidase GPX4 (Homo sapiens) (P36969 whole entry, looked up): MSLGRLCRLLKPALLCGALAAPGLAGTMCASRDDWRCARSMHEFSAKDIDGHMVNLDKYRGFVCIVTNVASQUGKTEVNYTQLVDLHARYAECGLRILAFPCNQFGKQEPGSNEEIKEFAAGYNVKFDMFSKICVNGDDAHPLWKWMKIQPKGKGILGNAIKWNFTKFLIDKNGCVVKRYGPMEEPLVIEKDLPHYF
# In short: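 NADPH consumption, followed by fluorescence at 340/450 nm between 0 and 15 min, reports GPX4 activity via coupled glutathione reductase (100 nM). Enzyme 200 nM was pre-exposed to compound 30 min; 0.5 mM cumene hydroperoxide and 1 mM GSH served as substrates.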
# [5] = qHTS drug screen for cell cycle checkpoint inhibitors in PARPi-resistant BRCA-mutant ovarian cancer cell lines. (AID 1963452; calls by dose curve); conditions: PEO1/OlaR viability, CellTiter-Glo luminescence, 96 h, stronger effect = lower value
# In short: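 PEO1, PEO4 and PEO1/OlaR ovarian cancer cells, 600 per well, exposed 96 h at 37C to a dilution series. Viability read by CellTiter-Glo luminescence, normalized to DMSO and empty wells; activity summarized as Z-AUC.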
# [6] = NCATS anti-infectives library activity on HEK293 viability as a counter-qHTS vs the C. elegans viability qHTS (AID 1745854);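 also: HEK293 cells exposed to compounds for 24 hr before the viability read; % is scaled to controls: 0 for no effect and ±100 for the full control effect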
# In short: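 Cytotoxicity in human HEK293 cells is measured by ATP-dependent CellTiter-Glo luminescence following a 24 hr incubation with titrated library compounds at 37C. Top final concentration is 41.7 uM.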
# [7] = NCATS anti-infectives library activity on the primary C. elegans qHTS viability assay (AID 1745855; calls by dose curve)
# In short: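 Viability is taken from GFP fluorescence of PE254-GFP-FLuc C. elegans imaged by laser cytometry over 7 days. Ten L1 worms per well grow at 21 °C on TOP10 E. coli capsules with titrated compound; levamisole marks toxicity.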
# [8] = target: Tyrosine-protein kinase Yes (Homo sapiens) (UniProt P07947); experiment: qHTS for small molecule inhibitors of Yes1 kinase: Primary Screen (AID 686947);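 also: plate controls were DMSO with enzyme for no effect and no-enzyme DMSO wells for full effect; nearly all actives have a fitted effect of over 60% in size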
# Sequence of Tyrosine-protein kinase Yes (Homo sapiens) (P07947 whole entry, looked up): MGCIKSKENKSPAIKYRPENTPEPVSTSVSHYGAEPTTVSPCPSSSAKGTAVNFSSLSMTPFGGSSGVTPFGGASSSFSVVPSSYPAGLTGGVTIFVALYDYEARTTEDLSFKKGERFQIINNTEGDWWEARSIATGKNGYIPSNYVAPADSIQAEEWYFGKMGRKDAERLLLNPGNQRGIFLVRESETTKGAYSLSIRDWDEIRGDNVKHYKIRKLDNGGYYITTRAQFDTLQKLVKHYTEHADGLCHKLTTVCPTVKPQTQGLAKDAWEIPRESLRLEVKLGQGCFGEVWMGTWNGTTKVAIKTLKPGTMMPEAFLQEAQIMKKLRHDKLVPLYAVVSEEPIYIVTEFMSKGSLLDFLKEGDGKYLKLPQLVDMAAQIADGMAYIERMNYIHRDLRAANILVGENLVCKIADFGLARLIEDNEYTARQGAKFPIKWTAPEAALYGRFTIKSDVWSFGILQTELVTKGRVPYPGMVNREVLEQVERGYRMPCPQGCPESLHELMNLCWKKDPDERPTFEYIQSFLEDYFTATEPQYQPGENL
# In short: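 ADP-Glo luminescence readout; final 4 nM Yes1, 0.1 mM ATP, 0.3 mg/mL poly(E4Y), Tris pH 7.5, MgCl2, DTT, Brij-35. 20 min compound preincubation, 60 min reaction at RT. Normalized to DMSO wells with and without enzyme.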
# [9] = qHTS for small molecule inhibitors of Yes1 kinase: Counter Assay (AID 686950);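 also: no kinase present so only ADP-Glo detection of a fixed ADP amount is tested; luminescence from ADP-Glo reporting ADP in a fixed ATP and ADP mixture; 0% = DMSO wells with ATP plus ADP and -100% = ATP-only wells without ADP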
# In short: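 Luminescence read-out from ADP-Glo quantifies a fixed ADP amount (0.02 mM ADP with 0.08 mM ATP) after 60 min at room temperature; signal is normalized between DMSO wells with ATP/ADP and with 0.1 mM ATP alone.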
# [10] = target: Catechol O-methyltransferase (Homo sapiens) (UniProt P21964); experiment: Confirmatory Screen for Target Class Profiling of Small Molecule Inhibitors of Methyltransferases (AID 1745852; calls by dose curve; also: potency is read from the fitted curve at half-maximal effect; as to activity change, negative = inhibition: % is scaled to controls: 0 for no effect and ±100 for the full control effect); conditions: MTase-Glo luminescence, SAH detection, recombinant enzyme; measured here: COMT max response; stronger effect = lower value
# Sequence of Catechol O-methyltransferase (Homo sapiens) (P21964 whole entry, looked up): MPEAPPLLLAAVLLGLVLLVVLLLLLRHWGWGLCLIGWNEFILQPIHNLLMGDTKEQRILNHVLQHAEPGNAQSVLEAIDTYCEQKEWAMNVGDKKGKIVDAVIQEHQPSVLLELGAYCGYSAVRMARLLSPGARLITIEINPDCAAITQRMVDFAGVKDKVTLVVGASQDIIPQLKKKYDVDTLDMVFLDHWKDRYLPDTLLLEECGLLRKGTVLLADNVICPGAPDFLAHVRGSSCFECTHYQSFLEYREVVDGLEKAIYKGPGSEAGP
# [11] = target: Guanidinoacetate N-methyltransferase (Homo sapiens) (UniProt Q14353); experiment: as above; conditions: MTase-Glo luminescence, SAH detection, recombinant enzyme; activity change, negative = inhibition: at 57.3 µM (top of the series) unless noted
# [12] = target: Nicotinamide N-methyltransferase (Homo sapiens) (UniProt P40261); experiment: as above; conditions: MTase-Glo luminescence, SAH detection, recombinant enzyme; measured here: NNMT max response; stronger effect = lower value
# Sequence of Nicotinamide N-methyltransferase (Homo sapiens) (P40261 whole entry, looked up): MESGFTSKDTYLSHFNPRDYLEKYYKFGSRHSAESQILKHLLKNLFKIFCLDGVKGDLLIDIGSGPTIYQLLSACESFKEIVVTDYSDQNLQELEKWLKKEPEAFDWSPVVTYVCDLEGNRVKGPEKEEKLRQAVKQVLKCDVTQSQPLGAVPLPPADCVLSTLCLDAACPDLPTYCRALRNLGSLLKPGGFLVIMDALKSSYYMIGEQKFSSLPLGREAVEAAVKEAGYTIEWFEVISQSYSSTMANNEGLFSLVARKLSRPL
# [13] = target: Phenylethanolamine N-methyltransferase (Homo sapiens) (UniProt P11086); experiment: as above; conditions: MTase-Glo luminescence, SAH detection, recombinant enzyme; measured here: PNMT max response; stronger effect = lower value
# Sequence of Phenylethanolamine N-methyltransferase (Homo sapiens) (P11086 whole entry, looked up): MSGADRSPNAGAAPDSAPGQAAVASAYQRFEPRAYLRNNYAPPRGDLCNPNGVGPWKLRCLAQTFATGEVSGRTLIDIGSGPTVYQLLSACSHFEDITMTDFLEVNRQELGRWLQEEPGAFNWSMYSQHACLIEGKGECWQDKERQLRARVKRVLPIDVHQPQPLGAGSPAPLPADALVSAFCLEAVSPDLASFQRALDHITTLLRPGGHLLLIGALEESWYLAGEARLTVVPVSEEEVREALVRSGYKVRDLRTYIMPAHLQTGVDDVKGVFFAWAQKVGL
# [14] = measured here: PEO1 parental Z-AUC
compound,measurement,setting,value
Cc1ccc(-c2nn(C(C)(C)CNC(=O)c3ccncc3)c3ncnc(N)c23)cc1,Potency,[1],8.33 µM (active)
same,Potency,[2],7.42 µM (active)
same,Potency,[3],inactive
same,Potency,[4],inactive
same,Z-AUC,[5],-0.525 (inactive)
same,Z-AUC,[5]; [14],-1.23
same,Z-AUC,[5]; measured here: PEO4 Z-AUC,-1.14
CCOC(=O)CCNc1cc(N2CCc3ccccc3CC2)nc(-c2ccccn2)n1,Potency,[1],2.35 µM (active)
same,Potency,[2],2.63 µM (active)
same,Potency,[3],inactive
same,Potency,[4],inactive
same,Z-AUC,[5],0.71 (inactive)
same,Z-AUC,[5]; [14],0.271
same,Z-AUC,[5]; measured here: PEO4 Z-AUC,-0.212
O=C(/C=C/c1ccc2ccccc2n1)c1ccncc1,Potency,[1],3.66 µM (active)
same,Potency,[2],4.11 µM (active)
same,Potency,[3],inactive
Nc1ccc(F)cc1NC(=O)c1ccc(CNC(=O)/C=C/c2cccnc2)cc1,Potency,[1],1.05 µM (active)
same,Potency,[2],1.18 µM (active)
same,outcome,[6],inactive
same,Potency,[7],inactive
same,Potency,[3],inactive
same,Potency,[4],inactive
same,Z-AUC,[5],-1.13 (inactive)
same,Z-AUC,[5]; [14],-0.9
same,Z-AUC,[5]; measured here: PEO4 Z-AUC,-0.779
Nc1cc(C(F)(F)F)c(-c2nc(N3CCOCC3)nc(N3CCOCC3)n2)cn1,Potency,[1],0.742 µM (active)
same,Potency,[2],0.525 µM (active)
same,Potency,[3],inactive
same,Potency,[4],inactive
same,Z-AUC,[5],-0.884 (inactive)
same,Z-AUC,[5]; [14],-0.21
same,Z-AUC,[5]; measured here: PEO4 Z-AUC,-0.177
[N-]=[N+]=N[C@]1(CO)O[C@@H](n2ccc(N)nc2=O)[C@@H](O)[C@@H]1O,Potency,[1],5.17 µM (active)
same,Potency,[2],3.66 µM (active)
same,outcome,[6],inactive
CCC(=O)NC[C@H](Cc1ccc(OCCc2nc(-c3ccccc3)oc2C)cc1)N/C(C)=C\C(=O)c1ccc(C(F)(F)F)cc1,Potency,[1],inactive
same,Potency,[2],inactive
same,Potency,[3],inactive
same,Potency,[4],inactive
Nc1nonc1-c1nc2cnccc2n1C1CCCCC1,outcome,[8],inactive
same,outcome,[9],inactive
same,Potency,[1],5.17 µM (active)
same,Potency,[2],2.91 µM (active)
same,activity,[10],-23.3%
same,Potency,[11],27.1 µM (active)
same,activity,[12],-44.1%
same,activity,[13],-20.9%
same,Potency,[3],inactive
COc1ccccc1C(=O)Nc1cc2c(cc1N1CCNC[C@H]1C)n(C)c(=O)n2C,Potency,[1],20.9 µM (active)
same,Potency,[2],18.6 µM (active)
same,Potency,[3],inactive
same,Potency,[4],inactive
CCCS(=O)(=O)c1nc(NC2CC2)cc(-c2ccc3c(ccn3C3CC(C)(C)NC(C)(C)C3)c2)n1,Potency,[1],2.48 µM (active)
same,Potency,[2],2.21 µM (active)
same,activity,[10],-4.11%
same,"activity change, negative = inhibition",[11],1.84% [at 19.1 µM]
same,activity,[12],-12%
same,activity,[13],-6.24%
same,Potency,[4],inactive
same,Z-AUC,[5],-1.38 (inactive)
same,Z-AUC,[5]; [14],-1.22
same,Z-AUC,[5]; measured here: PEO4 Z-AUC,-1.57
CC(C)(C)NC(=O)c1cncn1C1CCN(c2ccc(-c3nnc(C(F)(F)F)o3)cn2)CC1,Potency,[1],2.63 µM (active)
same,Potency,[2],2.35 µM (active)
same,Potency,[3],inactive
same,Potency,[4],inactive
same,Z-AUC,[5],-0.537 (inactive)
same,Z-AUC,[5]; [14],0.427
same,Z-AUC,[5]; measured here: PEO4 Z-AUC,0.071
C[C@@H](C(=O)Nc1ccc(Cl)cc1)C1CCC(c2ccnc3ccc(F)cc23)CC1 (stereo partly drawn),Potency,[1],14.8 µM (active)
same,Potency,[2],13.2 µM (active)
same,Potency,[3],inactive
same,Potency,[4],inactive
same,Z-AUC,[5],-1.08 (inactive)
same,Z-AUC,[5]; [14],-1.14
same,Z-AUC,[5]; measured here: PEO4 Z-AUC,-0.907
C/C(=C\c1csc(C)n1)[C@@H]1C[C@@H]2O[C@]2(C)CCC[C@H](C)[C@H](O)[C@@H](C)C(=O)C(C)(C)[C@@H](O)CC(=O)N1,Potency,[1],0.934 µM (active)
same,Potency,[2],0.742 µM (active)
same,Potency,[3],inactive
same,Potency,[4],inactive
same,Z-AUC,[5],-0.955 (inactive)
same,Z-AUC,[5]; [14],-1.61
same,Z-AUC,[5]; measured here: PEO4 Z-AUC,-1.78
Cc1ccc(Sc2ccccc2N2CCNCC2)c(C)c1,Potency,[1],10.5 µM (active)
same,Potency,[2],7.42 µM (active)
same,Potency,[3],inactive
same,Potency,[4],inactive
same,Z-AUC,[5],0.87 (inactive)
same,Z-AUC,[5]; [14],0.0255
same,Z-AUC,[5]; measured here: PEO4 Z-AUC,-0.0248
NC(=O)C1=C(O)[C@@]2(O)C(=O)C3=C(O)c4c(O)cccc4C[C@H]3C[C@H]2CC1=O,Potency,[1],4.17 µM (active)
same,Potency,[2],3.32 µM (active)
same,Potency,[3],inactive
same,Z-AUC,[5],-0.543 (inactive)
same,Z-AUC,[5]; [14],-1.08
same,Z-AUC,[5]; measured here: PEO4 Z-AUC,-1.12
O=C(Nc1ncc(SCCN2CCCC2)s1)[C@]1(c2ccc(S(=O)(=O)C3CC3)cc2)C[C@H]1C1CCCCC1,Potency,[1],10.5 µM (active)
same,Potency,[2],8.33 µM (active)
same,Potency,[3],inactive
same,Potency,[4],inactive
same,Z-AUC,[5],0.2 (inactive)
same,Z-AUC,[5]; [14],-0.0651
same,Z-AUC,[5]; measured here: PEO4 Z-AUC,0.2
Cc1ccc(Nc2nnc(Cc3ccncc3)c3ccccc23)cc1Br,Potency,[1],14.8 µM (active)
same,Potency,[2],13.2 µM (active)
same,Potency,[3],inactive
same,Potency,[4],inactive
same,Z-AUC,[5],0.372 (inactive)
same,Z-AUC,[5]; [14],0.414
same,Z-AUC,[5]; measured here: PEO4 Z-AUC,-0.215
c1ccc2c(-c3cnn4cc(-c5ccc(OCCN6CCOCC6)cc5)cnc34)ccnc2c1,Potency,[1],3.62 µM (active)
same,Potency,[2],3.23 µM (active)
same,Potency,[3],inactive
same,Potency,[4],inactive
same,Z-AUC,[5],-1.41 (inactive)
same,Z-AUC,[5]; [14],-1.08
same,Z-AUC,[5]; measured here: PEO4 Z-AUC,-0.99
